Laboratory results reported in PubChem BioAssay (NCATS).
Inconclusive results are not listed. A call without a number means that no potency is given here. Calls of active or inactive are those of the source. Unless noted, calls come from the whole dose curve; as a rule, active = well fitted curve in the direction sought with a large enough effect; inconclusive = small, poorly fitted or top-dose-only effect, or another doubt; inactive = no such curve, though single readings can be large; an effect the other way counts as inactive or inconclusive.

Key:
[1] = target: RecQ-like DNA helicase BLM (Homo sapiens) (UniProt P54132); test: qHTS Validation Assay for Inhibitors of Bloom's syndrome helicase (BLM) (AID 2364)
Summary of the method: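 Forked 20-bp duplex substrate (200 nM, TAMRA/BHQ-2) plus 2 mM ATP added after 15 min compound preincubation with 50 nM enzyme, pH 8.0, poly(dI-dC) 2.5 ug/ml. Strand separation followed by fluorescence (525/598 nm) over 2 h, normalized to enzyme-free and DMSO controls.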

[2] = Validation screen for inhibitors of Lassa infection (AID 463096; calls by dose curve; note: potency is the fitted concentration of half-maximal effect)
[3] = target: Ferritin light chain (Equus caballus) (UniProt P02791); test: qHTS Validation Assay for Identification of Novel General Anesthetics (AID 2323); note: series mostly up to about 77 µM
Ferritin light chain (Equus caballus), sequence (P02791 2-175 limits assumed): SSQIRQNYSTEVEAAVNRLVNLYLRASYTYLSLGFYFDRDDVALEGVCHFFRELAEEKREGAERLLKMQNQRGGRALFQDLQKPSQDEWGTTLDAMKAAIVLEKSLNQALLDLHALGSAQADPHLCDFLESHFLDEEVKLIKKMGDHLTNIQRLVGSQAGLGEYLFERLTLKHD
Summary of the method: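 Apoferritin from horse spleen (10 uM) was mixed with 1-aminoanthracene at 50% saturation in PBS, then compounds were added. After 10 min at room temperature, fluorescence was read (ex 380 nm, em 535 nm) and normalized to free-probe and complex controls.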

[4] = Quantitative high throughput screen for delayed death inhibitors of the malarial parasite plastid, 96 hour incubation (AID 488745); note: nearly all actives have a fitted effect of over 70% in size; note: potency is the fitted concentration of half-maximal effect
Summary of the method: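 P. falciparum carrying an integrated firefly luciferase reporter, grown in erythrocytes (2% hematocrit, 0.1% parasitemia final) in RPMI 1640/0.5% Albumax, was exposed to compound for 96 h (two generations) at 37 C, 5% CO2. Luminescence decrease indicated growth inhibition.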

[5] = Quantitative high throughput screen for delayed death inhibitors of the malarial parasite plastid, 48 hour incubation (AID 488752); note: nearly all actives have a fitted effect of over 65% in size; note: potency is the fitted concentration of half-maximal effect
Summary of the method: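 Erythrocytes infected with P. falciparum carrying an integrated firefly luciferase reporter (2% hematocrit, 0.1% parasitemia final) were exposed to compounds in RPMI 1640/0.5% Albumax for 48 h at 37 C, 5% CO2. Growth inhibition was scored as reduced luminescence.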

[6] = target: ATP-dependent DNA helicase Q1 (Homo sapiens) (UniProt P46063); test: qHTS Validation Assay for Inhibitors of RecQ-Like Dna Helicase 1 (RECQ1) (AID 2353)
Summary of the method: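 50 nM RECQ1T1 preincubated 15 min with compound in Tris pH 8.0 buffer with MgCl2, DTT, Tween-20 and 2.5 ug/ml poly(dI-dC); started with 200 nM TAMRA/BHQ-2 forked duplex and 2 mM ATP. Unwinding read as fluorescence (525/598 nm), two reads 2 h apart.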

[7] = High Content Imaging Cell-Based qHTS for Inhibitors of the mTORC1 Signaling Pathway in MEF Cells (AID 2667); note: potency is the fitted concentration of half-maximal effect
Summary of the method: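 Immunofluorescence for rpS6 phosphorylation in MEFs of Tsc2-/-, p53-/- background rescued with WT Tsc2. Compound exposure lasted 24 hrs. Inhibition was scored against rapamycin-treated control wells.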

[8] = Cytometry Cell-Based qHTS for Inhibitors of the mTORC1 Signaling Pathway in MEF cells (AID 2668); note: potency is the fitted concentration of half-maximal effect
Summary of the method: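 Pathway inhibition in WT Tsc2-rescued Tsc2-/-, p53-/- MEFs is measured as the Alexa-488 phospho-rpS6 to propidium iodide intensity ratio after 24 hrs of compound at 37 degree Celsius. PI-stained cell number gives viability.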

[9] = Validation screen for small molecules that induce DNA re-replication in MCF 10A normal breast cells (AID 463097); note: nearly all actives have a fitted effect of over 60% in size; note: potency is the fitted concentration of half-maximal effect
Summary of the method: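 DNA re-replication was detected as a rise in nuclei with elevated Hoechst fluorescence after a 48 hr compound exposure of MCF 10A cells at 37 C.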

[10] = target: Ubiquitin carboxyl-terminal hydrolase 2 (Homo sapiens) (UniProt O75604); test: qHTS Validation Assay for Inhibitors of Ubiquitin-specific Protease USP2a Using CHOP2 as the Reporter (AID 463106)
Ubiquitin carboxyl-terminal hydrolase 2 (Homo sapiens), sequence (O75604 whole entry, looked up): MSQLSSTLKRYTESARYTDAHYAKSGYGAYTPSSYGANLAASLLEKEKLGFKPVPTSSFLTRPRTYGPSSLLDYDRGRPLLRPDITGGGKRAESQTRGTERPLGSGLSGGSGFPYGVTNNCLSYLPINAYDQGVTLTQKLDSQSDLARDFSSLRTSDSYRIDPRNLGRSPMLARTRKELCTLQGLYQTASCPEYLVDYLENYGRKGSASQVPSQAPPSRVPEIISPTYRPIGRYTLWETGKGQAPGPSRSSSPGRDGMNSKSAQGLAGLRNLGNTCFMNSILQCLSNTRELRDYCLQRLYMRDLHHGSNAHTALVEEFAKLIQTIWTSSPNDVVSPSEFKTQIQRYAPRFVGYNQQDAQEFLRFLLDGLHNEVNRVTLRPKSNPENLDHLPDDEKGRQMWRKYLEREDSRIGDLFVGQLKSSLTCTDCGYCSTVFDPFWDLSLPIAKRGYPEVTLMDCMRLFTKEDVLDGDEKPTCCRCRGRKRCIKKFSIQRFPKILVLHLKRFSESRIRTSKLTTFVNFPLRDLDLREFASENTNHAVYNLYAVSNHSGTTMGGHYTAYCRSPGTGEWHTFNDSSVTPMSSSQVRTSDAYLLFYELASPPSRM
Summary of the method: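 10nM USP2 core + cpd, 30min RT; add 25nM Ub-CHOP2/25nM substrate; 60min RT; FI 485/531nm. Buffer Tris pH 8.0, CaCl2, BME, CHAPS. Norm. to NEM = 100% inhibition; time-zero read flags fluorescent artifacts.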

[11] = target: DNA polymerase III PolC-type (Bacillus subtilis (strain 168)) (UniProt P13267); test: qHTS Validation Assay for the Inhibitors of DNA Replication in Gram-Positive Bacteria (AID 485295);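 note: reconstituted holoenzyme with PolC plus beta clamp SSB and primase; PicoGreen fluorescence of double-stranded DNA made on primed circular M13 template; series mostly up to about 57 µM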
DNA polymerase III PolC-type (Bacillus subtilis (strain 168)), sequence (P13267 whole entry, looked up): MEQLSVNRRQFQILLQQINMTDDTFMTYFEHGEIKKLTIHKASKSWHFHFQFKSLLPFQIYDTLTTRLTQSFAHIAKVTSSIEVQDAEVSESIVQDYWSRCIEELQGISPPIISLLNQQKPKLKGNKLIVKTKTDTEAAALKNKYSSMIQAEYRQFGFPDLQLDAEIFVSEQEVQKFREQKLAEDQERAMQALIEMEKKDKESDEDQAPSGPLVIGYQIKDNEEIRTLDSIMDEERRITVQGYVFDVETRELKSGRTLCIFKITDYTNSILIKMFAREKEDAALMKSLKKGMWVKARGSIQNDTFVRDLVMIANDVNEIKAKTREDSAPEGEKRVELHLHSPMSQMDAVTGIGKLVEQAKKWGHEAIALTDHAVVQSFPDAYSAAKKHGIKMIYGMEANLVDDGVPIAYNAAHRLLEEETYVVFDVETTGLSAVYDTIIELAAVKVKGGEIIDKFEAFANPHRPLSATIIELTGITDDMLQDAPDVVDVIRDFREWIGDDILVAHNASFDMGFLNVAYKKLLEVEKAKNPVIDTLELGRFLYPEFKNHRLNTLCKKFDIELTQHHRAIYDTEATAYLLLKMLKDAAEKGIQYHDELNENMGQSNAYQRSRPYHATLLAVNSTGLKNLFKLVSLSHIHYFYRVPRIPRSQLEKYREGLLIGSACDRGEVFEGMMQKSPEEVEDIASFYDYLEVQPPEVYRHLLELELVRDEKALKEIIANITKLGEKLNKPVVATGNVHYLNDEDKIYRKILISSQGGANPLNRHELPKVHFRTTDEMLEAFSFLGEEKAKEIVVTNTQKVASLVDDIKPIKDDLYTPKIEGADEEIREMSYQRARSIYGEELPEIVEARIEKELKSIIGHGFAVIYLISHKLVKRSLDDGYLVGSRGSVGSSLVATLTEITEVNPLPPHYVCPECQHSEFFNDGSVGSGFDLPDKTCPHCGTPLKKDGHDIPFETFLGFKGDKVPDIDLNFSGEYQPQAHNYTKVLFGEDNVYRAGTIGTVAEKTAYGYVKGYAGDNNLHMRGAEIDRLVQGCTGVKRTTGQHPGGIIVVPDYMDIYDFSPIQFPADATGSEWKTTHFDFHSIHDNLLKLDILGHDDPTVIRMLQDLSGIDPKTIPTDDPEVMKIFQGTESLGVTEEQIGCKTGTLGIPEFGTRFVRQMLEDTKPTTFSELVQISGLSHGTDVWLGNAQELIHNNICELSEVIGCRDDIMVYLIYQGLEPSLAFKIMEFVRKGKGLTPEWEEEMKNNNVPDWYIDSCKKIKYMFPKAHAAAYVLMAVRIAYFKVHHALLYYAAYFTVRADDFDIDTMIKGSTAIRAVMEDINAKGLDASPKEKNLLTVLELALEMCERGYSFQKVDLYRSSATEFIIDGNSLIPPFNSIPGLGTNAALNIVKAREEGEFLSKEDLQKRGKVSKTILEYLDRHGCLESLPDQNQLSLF
Summary of the method: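 Primed replication of single-stranded M13Gori by a four-protein B. subtilis holoenzyme is measured at room temperature. Double-stranded product is quantified by PicoGreen fluorescence after an EDTA stop; inhibition is scaled between DMSO and EDTA controls.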

[12] = target: Tumor susceptibility gene 101 protein (Homo sapiens) (UniProt Q99816); test: qHTS Validation Assay for Iinhibitors of HIV-1 Budding by Blocking the Interaction of PTAP/TSG101 (AID 485342; calls by dose curve)
Tumor susceptibility gene 101 protein (Homo sapiens), sequence (Q99816 whole entry, looked up, the tested form may be a part): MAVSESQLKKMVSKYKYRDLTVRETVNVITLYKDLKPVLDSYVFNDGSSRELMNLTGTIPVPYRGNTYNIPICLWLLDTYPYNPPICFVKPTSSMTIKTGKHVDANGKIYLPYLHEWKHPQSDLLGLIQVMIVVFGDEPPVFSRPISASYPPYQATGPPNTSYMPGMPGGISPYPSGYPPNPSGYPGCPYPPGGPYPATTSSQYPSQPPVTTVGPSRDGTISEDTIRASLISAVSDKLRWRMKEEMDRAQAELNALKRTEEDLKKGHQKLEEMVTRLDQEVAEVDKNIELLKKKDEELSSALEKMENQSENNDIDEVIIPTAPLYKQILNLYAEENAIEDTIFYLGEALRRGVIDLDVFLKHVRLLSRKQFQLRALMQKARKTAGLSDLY
Summary of the method: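 Fluorescence anisotropy measured PTAP-Tsg101 interaction. Final concentrations were 10 uM protein domain and 50 nM labeled peptide, equilibrated 20 min at room temperature.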

[13] = target: Beta-2 adrenergic receptor (Homo sapiens) (UniProt P07550); test: qHTS validation assay of beta-arrestin-biased ligands of beta2-adrenergic receptor (AID 485366)
Beta-2 adrenergic receptor (Homo sapiens), sequence (P07550 whole entry, looked up): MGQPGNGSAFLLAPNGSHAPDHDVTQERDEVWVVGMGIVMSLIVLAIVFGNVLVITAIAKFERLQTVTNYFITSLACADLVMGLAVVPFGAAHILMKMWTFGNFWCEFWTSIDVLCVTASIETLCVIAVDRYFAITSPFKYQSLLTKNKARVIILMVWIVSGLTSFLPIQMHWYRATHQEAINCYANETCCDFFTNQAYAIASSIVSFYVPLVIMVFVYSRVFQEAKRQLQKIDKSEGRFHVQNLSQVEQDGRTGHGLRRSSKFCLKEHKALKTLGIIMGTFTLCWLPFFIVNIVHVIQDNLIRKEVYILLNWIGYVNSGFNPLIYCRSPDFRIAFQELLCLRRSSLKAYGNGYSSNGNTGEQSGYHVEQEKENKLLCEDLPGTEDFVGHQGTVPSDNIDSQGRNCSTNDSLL
Summary of the method: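 Tango cells (recombinant beta2-AR with recombinant beta-arrestin; recruitment releases tTA driving luciferase) were treated with compounds titrated up to 46 microM for 18 hr at 37 degrees C. Luminescence gave %Activity, and concentration-response curves were curve-classified.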

[14] = target: Thioredoxin reductase 1, cytoplasmic (Rattus norvegicus) (UniProt O89049); test: qHTS Assay for Substrates of Mammalian Selenoprotein Thioredoxin Reductase 1 (TrxR1) (AID 488772);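 note: NADPH fluorescence in the first read after selenite addition and not the 8 min delta; series mostly up to about 57 µM; a drop in NADPH fluorescence below the no-compound background marks a TrxR1 substrate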
Thioredoxin reductase 1, cytoplasmic (Rattus norvegicus), sequence (O89049 whole entry, looked up): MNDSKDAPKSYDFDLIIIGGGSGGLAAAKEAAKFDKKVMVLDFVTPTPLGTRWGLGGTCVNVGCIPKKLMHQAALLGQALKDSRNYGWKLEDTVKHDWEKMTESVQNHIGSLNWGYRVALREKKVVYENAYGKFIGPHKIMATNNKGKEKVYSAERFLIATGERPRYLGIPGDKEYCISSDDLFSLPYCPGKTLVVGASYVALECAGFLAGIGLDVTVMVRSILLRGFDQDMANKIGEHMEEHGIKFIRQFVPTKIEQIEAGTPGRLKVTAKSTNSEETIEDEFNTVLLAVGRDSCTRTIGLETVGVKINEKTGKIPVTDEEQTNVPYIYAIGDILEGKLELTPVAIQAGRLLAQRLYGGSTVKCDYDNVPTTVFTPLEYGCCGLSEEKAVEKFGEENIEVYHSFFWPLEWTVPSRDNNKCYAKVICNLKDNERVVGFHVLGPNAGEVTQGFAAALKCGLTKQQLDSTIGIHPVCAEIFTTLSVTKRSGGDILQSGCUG
Summary of the method: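 Quantitative HTS in Tris-HCl buffer at pH 7.5 with EDTA and Tween-20, using rat TrxR1, 400 uM NADPH and 400 uM selenite (final). A fall in initial NADPH fluorescence relative to background marked substrate behaviour.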

[15] = target: Thioredoxin reductase 1, cytoplasmic (Rattus norvegicus) (UniProt O89049); test: qHTS Assay for Inhibitors of Mammalian Selenoprotein Thioredoxin Reductase 1 (TrxR1) (AID 488773); conditions: Potency: inhibition; note: nearly all actives have a fitted effect of over 40% in size; note: potency is the fitted concentration of half-maximal effect
Summary of the method: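 Steps: enzyme (90 nM) plus NADPH (400 uM final), 5 min at ~22 deg C; compound added, 15 min; selenite (400 uM final) added; fluorescence followed for 8 min. Concentration-response curves derived from the normalized delta values.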

[16] = target: Flap endonuclease 1 (Homo sapiens) (UniProt P39748); test: qHTS Validation Assay for the Inhibitors of Human Flap endonuclease 1 (FEN1) (AID 488816)
Flap endonuclease 1 (Homo sapiens), sequence (P39748 whole entry, looked up): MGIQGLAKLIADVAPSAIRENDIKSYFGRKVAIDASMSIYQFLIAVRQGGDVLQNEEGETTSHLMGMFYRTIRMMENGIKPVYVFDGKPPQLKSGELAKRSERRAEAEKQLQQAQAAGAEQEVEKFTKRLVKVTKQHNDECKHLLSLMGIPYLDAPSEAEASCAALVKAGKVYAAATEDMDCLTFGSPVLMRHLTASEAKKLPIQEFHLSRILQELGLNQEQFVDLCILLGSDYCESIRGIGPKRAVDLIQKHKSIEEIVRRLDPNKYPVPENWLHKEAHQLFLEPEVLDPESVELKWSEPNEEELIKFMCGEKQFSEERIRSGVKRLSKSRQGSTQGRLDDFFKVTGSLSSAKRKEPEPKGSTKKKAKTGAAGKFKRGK
Summary of the method: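 Readings taken at 0 and 15 min after starting the reaction with 50 nM (final) substrate supplied the signal. Compounds had first sat with 10 nM FEN1 reagent for 15 min at room temperature. Values come from Hill-equation concentration-response fits.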

[17] = Cytometric Cell-Based qHTS for Inhibitors of the mTORC1 Signaling Pathway in MEF (Tsc2-/-, p53-/-) Cells (AID 2660);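 note: Tsc2 and p53 null MEFs carrying empty vector with compound for 24 h; percent of cells above a phospho-rpS6 to PI ratio cutoff in each well; series mostly up to about 38 µM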
Summary of the method: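 Readout: Alexa-488 phospho-rpS6 (Ser235/236) intensity divided by PI intensity, thresholded against 7.5 nM rapamycin wells and reported as % positive cells. PI cell count served as the viability measure. Compound exposure was 24 hrs at 37 degree Celsius.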

[18] = High Content Imaging Cell-Based qHTS for Inhibitors of the mTORC1 Signaling Pathway in MEF (Tsc2-/-, p53-/-) Cells (AID 2666);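 note: percent of cells scored positive for phospho-rpS6 Ser235/236 immunostaining by imaging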
Summary of the method: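 Cells were plated, dosed with compound after 24 hrs, and incubated another 24 hrs at 37 degree Celsius. Fixed cells were immunostained for phospho-rpS6 Ser235/236 and counterstained, and the normalized signal was scored as % active cells against rapamycin and DMSO controls.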

[19] = qHTS Validation Assay to Find Inhibitors of Chronic Active B-Cell Receptor Signaling (AID 485345; active = well fitted curve in the direction sought with a large enough effect in the main read-out, with a control signal flat, not every such curve was filed as active)
Summary of the method: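 Read-out: ratio of filter-corrected green (IkappaBalpha fusion) to red (native) luciferase signal in doxycycline-induced TMD8 cells after 4 h at 37C. Titration spanned 46 uM–3 nM; Data were normalised to basal cells and 10 uM MG-132 wells.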

[20] = target: ATP-dependent 6-phosphofructokinase (Trypanosoma brucei brucei) (UniProt O15648); test: qHTS Validation Assay to Find Inhibitors of T. brucei phosphofructokinase (AID 485368)
ATP-dependent 6-phosphofructokinase (Trypanosoma brucei brucei), sequence (O15648 whole entry, looked up): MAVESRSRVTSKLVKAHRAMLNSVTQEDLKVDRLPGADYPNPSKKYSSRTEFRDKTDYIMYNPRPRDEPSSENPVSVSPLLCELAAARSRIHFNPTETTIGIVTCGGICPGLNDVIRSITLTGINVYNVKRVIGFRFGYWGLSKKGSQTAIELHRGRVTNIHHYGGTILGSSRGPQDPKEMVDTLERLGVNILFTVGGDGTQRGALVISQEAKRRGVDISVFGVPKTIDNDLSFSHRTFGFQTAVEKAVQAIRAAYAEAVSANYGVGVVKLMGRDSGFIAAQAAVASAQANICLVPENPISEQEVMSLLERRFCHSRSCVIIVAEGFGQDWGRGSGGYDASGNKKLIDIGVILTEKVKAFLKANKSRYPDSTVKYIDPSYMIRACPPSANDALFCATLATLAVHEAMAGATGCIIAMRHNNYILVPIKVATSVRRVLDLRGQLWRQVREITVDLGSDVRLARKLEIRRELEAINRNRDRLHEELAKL
Summary of the method: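 Compounds (up to 57 uM, titration series) were pinned into substrate buffer, then 1.25 nM PFK added; after 45 min at room temperature, ADP product was quantified by ADP-Glo luminescence and concentration-response curves fitted.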

| SMILES | Potency [1] | Potency [2] | outcome [3] | Potency [4] | Potency [5] | outcome [6] | Potency [7] | Potency [8] | Potency [9] | Potency [10] | Potency [11] | outcome [12] | outcome [13] | outcome [14] | Potency [15] | Potency [16] | outcome [17] | Potency [18] | outcome [19] | Potency [20] |
| --- | --- | --- | --- | --- | --- | --- | --- | --- | --- | --- | --- | --- | --- | --- | --- | --- | --- | --- | --- | --- |
| CC(C)NCC(O)COc1cccc2[nH]ccc12 (centres undefined) | inactive | inactive | – | – | – | – | – | – | – | – | – | – | – | – | – | – | – | – | – | – |
| OCCN1CCN(CCCN2c3ccccc3Sc3ccc(C(F)(F)F)cc32)CC1 | – | – | inactive | 3.29 µM (active) | 9.28 µM (active) | – | – | – | – | – | – | – | – | – | – | – | – | – | – | – |
| c1ccc2c(c1)OCC(C1=NCCN1)O2 (centres undefined) | – | 20 µM (active) | inactive | inactive | inactive | inactive | 6.56 µM (active) | 4.65 µM (active) | 7.94 µM (active) | inactive | inactive | inactive | inactive | inactive | 7.52 µM (active) | inactive | – | – | – | – |
| Cc1ncc(CNC(=O)N(CCCl)N=O)c(N)n1 | – | inactive | inactive | inactive | inactive | inactive | inactive | inactive | inactive | inactive | inactive | inactive | inactive | inactive | inactive | inactive | inactive | inactive | inactive | inactive |
| Cc1ccc(S(=O)(=O)N[C@@H](CCCCN)C(=O)CCl)cc1 | inactive | inactive | inactive | – | inactive | inactive | inactive | inactive | inactive | inactive | inactive | inactive | inactive | inactive | – | – | inactive | inactive | – | – |
| CC[N+](CC)(CC)CC | inactive | inactive | inactive | 4.15 µM (active) | – | inactive | – | – | inactive | – | – | – | – | – | – | inactive | – | – | – | – |
| COc1ccccc1N1CCNCC1 | inactive | inactive | inactive | inactive | inactive | inactive | inactive | inactive | inactive | inactive | inactive | inactive | inactive | inactive | – | inactive | inactive | inactive | inactive | – |
| COC[C@H]1OC(=O)c2coc3c2[C@@]1(C)C1=C(C3=O)C2CCC(=O)[C@@]2(C)C[C@H]1OC(C)=O (some centres undefined) | inactive | – | inactive | 8.28 µM (active) | – | inactive | inactive | inactive | – | inactive | inactive | inactive | inactive | inactive | 11.9 µM (active) | inactive | inactive | inactive | – | inactive |
| NCC(CC(=O)O)c1ccc(Cl)cc1 (centres undefined) | – | inactive | inactive | inactive | inactive | inactive | inactive | inactive | inactive | inactive | inactive | inactive | inactive | inactive | inactive | inactive | inactive | inactive | inactive | – |
| CCn1cc(C(=O)O)c(=O)c2ccc(C)nc21 | – | inactive | inactive | inactive | inactive | inactive | – | – | inactive | – | – | – | – | – | – | – | – | – | – | – |
| CN1C[C@H](CNC(=O)OCc2ccccc2)C[C@@H]2c3cccc4c3c(cn4C)C[C@H]21 | – | – | inactive | 3.29 µM (active) | 7.38 µM (active) | inactive | inactive | inactive | 15.8 µM (active) | inactive | inactive | inactive | inactive | inactive | inactive | inactive | – | – | – | inactive |
| CC(CCc1ccccc1)NC(C)C(O)c1ccc(O)cc1 (centres undefined) | – | inactive | inactive | inactive | inactive | inactive | inactive | inactive | inactive | inactive | inactive | inactive | inactive | inactive | inactive | inactive | inactive | inactive | inactive | inactive |
| COc1ccc([C@@H]2Sc3ccccc3N(CCN(C)C)C(=O)[C@@H]2OC(C)=O)cc1 | – | 1.41 µM (active) | – | – | – | – | – | – | – | – | – | – | – | – | – | – | – | – | – | – |
